Screening data from PubChem BioAssay.
Sm TGR inh: qHTS Assay for the Inhibitors of Schistosoma Mansoni Peroxiredoxins; purified TGR, DTNB reduction, TNB absorbance 405 nm; Potency, µM (series often up to 114 µM), for the others: top-dose activity change, negative = inhibition, usual class: inhibitors; 360,000 compounds, 3% hits; AID 485364, 2010; note: % is set by controls: 0 for no effect and ±100 for the full control effect; nearly all actives have a fitted effect of over 60% in size
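First, TGR (20 nM dispensed) and NADPH were mixed with compound. Second, a 15 min room-temperature incubation followed. Third, further NADPH and then DTNB were added to start the reaction. Finally, TNB absorbance was monitored kinetically.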
Pf growth 48h: Primary qHTS for delayed death inhibitors of the malarial parasite plastid, 48 hour incubation. P. falciparum luciferase growth in erythrocytes, 48 h. Potency, µM (highest dose often 28.7 µM), for inactives: at the highest dose activity change, negative = inhibition, usual class: inhibitors. 310,000 compounds, 5.9% hits. AID 504832, 2011; note: % is set by controls: 0 for no effect and ±100 for the full control effect
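In quantitative HTS format, infected erythrocytes bearing luciferase-reporter parasites were treated for a single generation at 37 C. Luminescence after adding detection reagent served as the growth measure.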
SARS PLpro yeast: qHTS of Yeast-based Assay for SARS-CoV PLP; S. cerevisiae expressing SARS-CoV PLpro, growth rescue; Potency, µM (doses to about 32.9 µM), for inactives: at the top dose activity, positive = growth rescue, hits mostly activators; 330,000 compounds, 0.19% hits; AID 485353, 2010; calls by dose curve; note: 0% is about no effect; nearly all actives have a fitted effect of over 55% in size
AmpC inh detg: qHTS Inhibitors of AmpC Beta-Lactamase (assay with detergent); AmpC hydrolysis of nitrocefin, absorbance 480 nm, 0.01% Triton; Potency, µM (doses to about 114 µM), inactives show top-dose activity change, negative = inhibition, usual class: inhibitors; 370,000 compounds, 0.041% hits;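 note: 0% = no-compound wells and -100% = no-enzyme wells; nearly all actives have a fitted effect of over 25% in size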
Target sequence (P00811 whole entry, looked up): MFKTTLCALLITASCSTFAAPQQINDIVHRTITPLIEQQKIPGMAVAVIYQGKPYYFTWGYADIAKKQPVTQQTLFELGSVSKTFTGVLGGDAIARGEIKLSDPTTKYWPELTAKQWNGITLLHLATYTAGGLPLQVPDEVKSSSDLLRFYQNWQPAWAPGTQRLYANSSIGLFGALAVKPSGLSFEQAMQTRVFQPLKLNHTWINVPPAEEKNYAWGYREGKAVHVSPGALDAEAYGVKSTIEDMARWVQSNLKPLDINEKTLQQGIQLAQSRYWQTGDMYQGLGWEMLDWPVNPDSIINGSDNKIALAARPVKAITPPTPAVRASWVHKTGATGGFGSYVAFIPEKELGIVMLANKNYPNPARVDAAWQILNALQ
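AmpC (5.3 nM in the dispensed reagent) in 20 mM phosphate pH 7.0 with 0.01% (detergent screen) or 0.0001% Triton X-100 was preincubated with compounds for 15 min at room temperature. Nitrocefin was then added from an 800 uM solution, and hydrolysis was followed at 480 nm.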
Pf growth 96h: Primary qHTS for delayed death inhibitors of the malarial parasite plastid, 96 hour incubation; P. falciparum luciferase reporter growth, 96 h; Potency, µM (series often up to 28.7 µM), without a hit: top-dose activity change, negative = inhibition, actives largely listed as inhibitors; 320,000 compounds, 6.9% hits; note: % is set by controls: 0 for no effect and ±100 for the full control effect
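Plates of compound plus infected erythrocytes (2% hematocrit, 0.05% parasitemia final) incubate 96 hours, 37 C, 5% CO2. Detection reagent added; reduced luminescence from the parasites' luciferase reporter flags inhibition.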
AmpC no deterg: qHTS Inhibitors of AmpC Beta-Lactamase (assay without detergent). Potency, µM (top dose mostly 57.1 µM), without a hit: at the highest dose activity change, negative = inhibition, usual class: inhibitors. P00811. 330,000 compounds, 0.52% hits. AmpC nitrocefin hydrolysis, absorbance 480 nm, 0.0001% Triton;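 note: plate controls were no compound for no effect and no enzyme for full effect; nearly all actives have a fitted effect of over 20% in size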
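AmpC (5.3 nM in the dispensed reagent) in 20 mM phosphate pH 7.0 with 0.01% (detergent screen) or 0.0001% Triton X-100 was preincubated with compounds for 15 min at room temperature. Nitrocefin was then added from an 800 uM solution, and hydrolysis was followed at 480 nm.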
* marks the source's active call; other numbers are inactive results; ? = inconclusive; nt = no result given; ! = not confirmed by another sample; [ ] = another dose, or the depositor's remark. Sampled rows, rich in hits. Any-hit rate of the full collection: about 12%. Unless noted, calls come from the whole dose curve; as a rule, active = well fitted curve in the direction sought with a large enough effect; inconclusive = small, poorly fitted or top-dose-only effect, or another doubt; inactive = no such curve, though single readings can be large; an effect the other way counts as inactive or inconclusive. Potency is the fitted concentration of half-maximal effect.

SMILES | Sm TGR inh | Pf growth 48h | SARS PLpro yeast | AmpC inh detg | Pf growth 96h | AmpC no deterg
O=C(Cc1ccc(F)cc1)N1CCC(CC2CC(c3cccc(Br)c3)=NO2)(C(=O)NCC2CCCCC2)CC1 (configuration not stated) | -5.3% | ? | -0.1% | ? | 1.17µM* | -7.6%
COc1cccc(CNC(=O)C(=O)NCCC2CCCCN2S(=O)(=O)c2ccccc2)c1 (configuration not stated) | -0.5% | ? | 13.2% | ? | ? | -4.2%
CCc1nc2ccc(C(=O)NCCc3ccc(SC)cc3)cc2nc1CC | 6.1% | nt | nt | -1.1% | nt | nt
Cc1ccc(CNC(=S)NC2CCCCC2)cc1 | -27.2% | -13.4% | 10.4% | ? | ? | -41.5%
COc1cc(/C=N/NC(=O)C23CC4CC(CC(C4)C2)C3)cc(Br)c1O | -18.1% | 7.5% | 4.4% | 1.9% | -21.1% | 28.2µM*
CCOCCCn1c(=N)c(C(=O)NC2CCCC2)cc2c(=O)n3cccc(C)c3nc21 | 0.3% | nt | nt | 18.6% | nt | nt
CCOc1cc(-c2noc(CCC(=O)NCCc3ccccc3)n2)ccc1OC | 5.8% | 0.0% | -6.3% | ? | 2.62µM* | 36.8%
Cc1cccc(NC(=O)CSc2nc3ccccc3c(=O)n2C)c1 | 1.8% | 14.7µM* | -4.5% | -2.0% | ? | -15.5%
Cc1ccc2c(C(=O)CN3CCC(C(N)=O)CC3)c(C)[nH]c2c1 | 35.5µM* | 13.7% | -0.3% | 1.9% | 9.7% | -8.7%
O=C(CNC(=O)C12CC3CC(CC(C3)C1)C2)NCc1ccccc1 | 5.0% | ? | -8.2% | -11.6% | 2.6% | -15.1%
COc1ccc(N2CCN(C(c3nnnn3C3CCCC3)C(C)C)CC2)cc1 (configuration not stated) | -8.3%[57.1 µM] | -11.5% | 0.4% | -3.3% | 39.9% | 0.5%
CS(=O)(=O)N1CCCC(C(=O)Nc2ccc(F)c(F)c2)C1 (configuration not stated) | -3.4% | 23.3% | -2.9% | -4.5% | 12.9% | -8.8%
O=C(OCCN1CCOCC1)c1ccccc1 | -19.7% | 8.6% | -6.1% | -14.4% | 29.1% | 1.0%
CCCSc1oc(-c2ccco2)nc1S(=O)(=O)c1ccccc1 | 56.2µM* | -11.9% | -15.0% | -3.3% | nt | -8.0%
Cc1ccc(CNc2oc(-c3ccc(COc4ccc(C)cc4)o3)nc2C#N)cc1 | 5.1% | nt | nt | 21.5% | nt | nt
CCCCN(C)CCCNC(=O)CCn1nc(-c2ccccc2)ccc1=O | 0.0% | 0.9% | 0.9% | -4.2% | 0.117µM* | 0.0%
COc1cc(/C=C/C(=O)N2CCN(Cc3ccccc3)CC2)cc(OC)c1OC | -27.8% | nt | 1.1% | 5.2% | ? | 90.2%
O=C(O)CCC(=O)Nc1sc2c(c1C(=O)Nc1cccc3ccccc13)CCCCC2 | -8.0% | 5.5% | -10.2% | ? | ? | -46.5%
COc1ccc(/C=C2\N=C(c3ccccc3Cl)NC2=O)cc1 | 12.7% | -3.8% | -3.1% | -6.0% | -2.1% | -39.6%
Cc1cc(N/N=C/c2ccc(O)cc2O)nc(-n2nc(C)cc2C)n1 | -13.0% | 1.85µM* | 18.3% | ? | ? | -52.8%
CCOC(=O)c1c(C)n(-c2ccccc2)c2ccc(OC(=O)c3ccccc3)cc12 | -0.9% | nt | nt | -7.6% | nt | nt
Cc1ccccc1C(=O)N1CCN(c2ccc(NC(=O)c3ccco3)cc2Cl)CC1 | -15.6% | 3.29µM* | -17.7% | ? | 1.3% | 30.3%
O=C(CNS(=O)(=O)c1ccc(F)cc1)Nc1ccc(C(F)(F)F)cc1 | -3.0% | nt | -6.4% | -1.1% | 4.1% | -13.4%
CCN1CCN(c2ccc(S(=O)(=O)N3CCOCC3)cc2NC(=O)c2ccc(Cl)cc2Cl)CC1 | -0.2% | 13.1µM* | 0.8% | 0.0% | ? | 185.1%
CCOc1ccc2c(c1)C(C)=CC(C)(C)N2C(=O)Nc1ccccc1F | -25.8% | -2.3% | 1.8% | -8.6% | 9.28µM* | -34.5%
SMILES | Sm TGR inh | Pf growth 48h | SARS PLpro yeast | AmpC inh detg | Pf growth 96h | AmpC no deterg
O=C(Nc1ccc(F)cc1)C1=CC(=O)N2CCN=C2S1 | ? | ? | 0.0% | -0.1% | 0.0% | -37.9%
Oc1ccc(Cl)cc1CNCc1ccc(C(F)(F)F)cc1 | 0.1% | 1.17µM* | 6.2% | -1.6% | 5.86µM* | -14.1%
O=C(O)C1CC=CCC1C(=O)NNc1c(Cl)cc(Cl)cc1Cl (configuration not stated) | 9.2% | ? | -2.9% | 6.1% | 23.2% | -13.9%
C#CCOCCOCCOCCNc1nc(N2CCN(C(=O)CCCCCCCCCCNC(=O)Cn3cc(C[C@@H](C)O)nn3)CC2)nc(N2CCN(C(=O)CCCCCCCCCCNC(=O)[C@@H]([C@H](C)CC)n3cc(CCCCCN)nn3)CC2)n1 | -16.4% | 2.33µM* | -4.9% | 3.6% | ? | 321.5%
O=C(CCNS(=O)(=O)c1ccc2c(c1)CCN2C(=O)C1CC1)Nc1ccc(Cl)cc1 | -4.6% | nt | nt | -3.4% | nt | nt
CNC[C@H](Cc1ccccc1)NC[C@@H](Cc1cccc2ccccc12)NCCc1ccc(C)cc1 | -1.6% | 2.62µM* | -10.9% | -10.5% | 2.94µM* | 134.2%
COc1cc(CN2CCCC(C(=O)c3ccc(C(C)(C)C)cc3)C2)cc(OC)c1O (configuration not stated) | ? | 6.57µM* | 1.3% | ? | 36.3% | 46.7%
CCOC(=O)c1c(C)[nH]c(C(=O)OCC(=O)Nc2cc(C)ccc2OC)c1C | -10.1% | -2.2% | -7.5% | -2.0% | 5.86µM* | -19.9%
CCN1CCc2c(OCC(=O)N3N=C(c4cccs4)CC3c3ccc(F)cc3)cccc2C1=O (configuration not stated) | 2.4% | 9.28µM* | -13.0% | -6.7% | ? | 39.7%
COc1ccc(-c2nc(CS(=O)CC(=O)NC3CCCC(C)C3C)c(C)o2)cc1OC (configuration not stated) | 12.6µM* | -13.6% | 13.5% | -4.5% | 11.7µM* | 130.4%
COc1cccc2c1ncc1c(-c3ccc(C)cc3)nn(-c3cccc([N+](=O)[O-])c3)c12 | -4.7% | nt | nt | 1.6% | nt | nt
